# Measurements taken from publication PMC11006913.
# Residue numbers refer to the chain shown, from its start.
# Key:
# Assay in all cases: PBM; 200 nM protein, PBS
# Details in all cases: dsDNA, one strand shown
# PRRX1 [1] = molecular target: PRRX1 (Homo sapiens, UniProt P54821 80-166, F113S)
# NKX2-6 [2] = molecular target: T1, NKX2-6 (Homo sapiens, UniProt A6NCS4 118-204)
# T1 sequence: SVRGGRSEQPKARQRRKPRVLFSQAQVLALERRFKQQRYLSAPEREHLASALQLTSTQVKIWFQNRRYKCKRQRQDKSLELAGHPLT
# NKX2-6 [3] = molecular target: T2, NKX2-6 (Homo sapiens, UniProt A6NCS4 118-204, F151L)
# T2 sequence: T1 sequence with F34L
# PRRX1 [4] = molecular target: PRRX1 (Homo sapiens, UniProt P54821 80-166)
# HOXA2 [5] = molecular target: HOXA2 (Homo sapiens, UniProt O43364 129-215, R185T)
# HOXD13 [6] = molecular target: HOXD13 (Homo sapiens, UniProt P35453 263-343, T313R)
# HOXA2 [7] = molecular target: HOXA2 (Homo sapiens, UniProt O43364 129-215, R185K)
# HOXD13 [8] = molecular target: HOXD13 (Homo sapiens, UniProt P35453 263-343)
# HOXD13 [9] = molecular target: HOXD13 (Homo sapiens, UniProt P35453 263-343, T313A)
# HOXA2 [10] = molecular target: HOXA2 (Homo sapiens, UniProt O43364 129-215, Y150S)
# NKX3-2 [11] = molecular target: NKX3-2 (Homo sapiens, UniProt P78367 192-278, P234S)
# HOXA2 [12] = molecular target: HOXA2 (Homo sapiens, UniProt O43364 129-215)
# NKX3-2 [13] = molecular target: NKX3-2 (Homo sapiens, UniProt P78367 192-278)
# MSX2 [14] = molecular target: MSX2 (Homo sapiens, UniProt P35548 130-214, R199I)
# MSX2 [15] = molecular target: MSX2 (Homo sapiens, UniProt P35548 130-214)
# MSX2 [16] = molecular target: MSX2 (Homo sapiens, UniProt P35548 130-214, F161Y)
# Chain of MSX2 (Homo sapiens, UniProt P35548 130-214, F161Y) (P35548 130-214 F161Y): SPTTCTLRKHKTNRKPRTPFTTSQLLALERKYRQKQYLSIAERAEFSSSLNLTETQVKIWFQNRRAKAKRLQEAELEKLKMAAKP
# Chain of PRRX1 (Homo sapiens, UniProt P54821 80-166, F113S) (P54821 80-166 F113S): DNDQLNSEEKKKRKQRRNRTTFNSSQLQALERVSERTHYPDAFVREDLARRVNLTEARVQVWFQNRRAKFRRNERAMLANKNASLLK
# Chain of PRRX1 (Homo sapiens, UniProt P54821 80-166) (P54821 80-166): as the sequence (P54821 80-166 F113S) above, with S34F counted along it
# Chain of MSX2 (Homo sapiens, UniProt P35548 130-214, R199I) (P35548 130-214 R199I): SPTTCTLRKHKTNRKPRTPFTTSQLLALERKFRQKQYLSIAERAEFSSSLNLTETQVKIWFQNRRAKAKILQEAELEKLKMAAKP
# Chain of MSX2 (Homo sapiens, UniProt P35548 130-214) (P35548 130-214): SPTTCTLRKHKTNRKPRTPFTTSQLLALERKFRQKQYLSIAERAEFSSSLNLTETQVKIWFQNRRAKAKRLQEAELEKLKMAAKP
# Chain of HOXD13 (Homo sapiens, UniProt P35453 263-343) (P35453 263-343): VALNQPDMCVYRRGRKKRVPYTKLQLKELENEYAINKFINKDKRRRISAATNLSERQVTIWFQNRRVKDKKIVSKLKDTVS
# Chain of HOXD13 (Homo sapiens, UniProt P35453 263-343, T313R) (P35453 263-343 T313R): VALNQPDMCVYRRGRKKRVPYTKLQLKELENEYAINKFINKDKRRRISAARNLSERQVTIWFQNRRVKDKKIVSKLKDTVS
# Chain of NKX3-2 (Homo sapiens, UniProt P78367 192-278) (P78367 192-278): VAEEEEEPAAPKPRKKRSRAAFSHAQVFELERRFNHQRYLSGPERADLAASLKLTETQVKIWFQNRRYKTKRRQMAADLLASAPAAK
# Chain of HOXA2 (Homo sapiens, UniProt O43364 129-215, R185K) (O43364 129-215 R185K): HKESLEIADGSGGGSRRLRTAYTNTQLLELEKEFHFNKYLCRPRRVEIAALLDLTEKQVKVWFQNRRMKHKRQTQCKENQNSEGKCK
# Chain of HOXA2 (Homo sapiens, UniProt O43364 129-215, R185T) (O43364 129-215 R185T): as the sequence (O43364 129-215 R185K) above, with K57T counted along it
# Chain of HOXD13 (Homo sapiens, UniProt P35453 263-343, T313A) (P35453 263-343 T313A): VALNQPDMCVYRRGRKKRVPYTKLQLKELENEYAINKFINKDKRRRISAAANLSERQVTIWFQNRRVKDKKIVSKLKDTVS
# Chain of NKX3-2 (Homo sapiens, UniProt P78367 192-278, P234S) (P78367 192-278 P234S): as the sequence (P78367 192-278) above, with P43S counted along it
# Chain of HOXA2 (Homo sapiens, UniProt O43364 129-215, Y150S) (O43364 129-215 Y150S): as the sequence (O43364 129-215 R185K) above, with Y22S, K57R counted along it
# Chain of HOXA2 (Homo sapiens, UniProt O43364 129-215) (O43364 129-215): as the sequence (O43364 129-215 R185K) above, with K57R counted along it
sequence,measurement,setting,value
AGACGAGC,binding signal,PRRX1 [1],"9.44 upbm affinity estimate (log intensity, higher = more binding, comparable within an allelic series)"
same,binding signal,NKX2-6 [2],"9.38 upbm affinity estimate (log intensity, higher = more binding, comparable within an allelic series)"
same,binding signal,NKX2-6 [3],"9.3 upbm affinity estimate (log intensity, higher = more binding, comparable within an allelic series)"
same,binding signal,PRRX1 [4],"9.6 upbm affinity estimate (log intensity, higher = more binding, comparable within an allelic series)"
GCTCGGCC,binding signal,PRRX1 [1],"9.12 upbm affinity estimate (log intensity, higher = more binding, comparable within an allelic series)"
same,binding signal,HOXA2 [5],"7.15 upbm affinity estimate (log intensity, higher = more binding, comparable within an allelic series)"
same,binding signal,HOXD13 [6],"9.46 upbm affinity estimate (log intensity, higher = more binding, comparable within an allelic series)"
same,binding signal,HOXA2 [7],"10.3 upbm affinity estimate (log intensity, higher = more binding, comparable within an allelic series)"
same,binding signal,HOXD13 [8],"9.56 upbm affinity estimate (log intensity, higher = more binding, comparable within an allelic series)"
same,binding signal,HOXD13 [9],"9.62 upbm affinity estimate (log intensity, higher = more binding, comparable within an allelic series)"
same,binding signal,HOXA2 [10],"10.3 upbm affinity estimate (log intensity, higher = more binding, comparable within an allelic series)"
same,binding signal,NKX3-2 [11],"10.3 upbm affinity estimate (log intensity, higher = more binding, comparable within an allelic series)"
same,binding signal,PRRX1 [4],"9.13 upbm affinity estimate (log intensity, higher = more binding, comparable within an allelic series)"
same,binding signal,HOXA2 [12],"6.97 upbm affinity estimate (log intensity, higher = more binding, comparable within an allelic series)"
same,binding signal,NKX3-2 [13],"10.3 upbm affinity estimate (log intensity, higher = more binding, comparable within an allelic series)"
AATGAGGG,binding signal,PRRX1 [1],"9.96 upbm affinity estimate (log intensity, higher = more binding, comparable within an allelic series)"
same,binding signal,PRRX1 [4],"11.2 upbm affinity estimate (log intensity, higher = more binding, comparable within an allelic series)"
ACCCCGGG,binding signal,PRRX1 [1],"9.35 upbm affinity estimate (log intensity, higher = more binding, comparable within an allelic series)"
same,binding signal,MSX2 [14],"9.55 upbm affinity estimate (log intensity, higher = more binding, comparable within an allelic series)"
same,binding signal,MSX2 [15],"9.62 upbm affinity estimate (log intensity, higher = more binding, comparable within an allelic series)"
same,binding signal,MSX2 [16],"9.67 upbm affinity estimate (log intensity, higher = more binding, comparable within an allelic series)"
same,binding signal,PRRX1 [4],"9.33 upbm affinity estimate (log intensity, higher = more binding, comparable within an allelic series)"
CGACGGAA,binding signal,PRRX1 [1],"9.54 upbm affinity estimate (log intensity, higher = more binding, comparable within an allelic series)"
same,binding signal,PRRX1 [4],"9.34 upbm affinity estimate (log intensity, higher = more binding, comparable within an allelic series)"
CATATTGG,binding signal,PRRX1 [1],"10 upbm affinity estimate (log intensity, higher = more binding, comparable within an allelic series)"
same,binding signal,PRRX1 [4],"11.3 upbm affinity estimate (log intensity, higher = more binding, comparable within an allelic series)"
CATCGGAC,binding signal,PRRX1 [1],"9.34 upbm affinity estimate (log intensity, higher = more binding, comparable within an allelic series)"
same,binding signal,PRRX1 [4],"9.14 upbm affinity estimate (log intensity, higher = more binding, comparable within an allelic series)"
CCAAGACG,binding signal,PRRX1 [1],"9.45 upbm affinity estimate (log intensity, higher = more binding, comparable within an allelic series)"
same,binding signal,PRRX1 [4],"9.18 upbm affinity estimate (log intensity, higher = more binding, comparable within an allelic series)"
AATATGCC,binding signal,PRRX1 [1],"9.8 upbm affinity estimate (log intensity, higher = more binding, comparable within an allelic series)"
same,binding signal,PRRX1 [4],"11.1 upbm affinity estimate (log intensity, higher = more binding, comparable within an allelic series)"
GCCAGCAC,binding signal,PRRX1 [1],"9.45 upbm affinity estimate (log intensity, higher = more binding, comparable within an allelic series)"
same,binding signal,PRRX1 [4],"9.5 upbm affinity estimate (log intensity, higher = more binding, comparable within an allelic series)"
CCAACACC,binding signal,PRRX1 [1],"9.31 upbm affinity estimate (log intensity, higher = more binding, comparable within an allelic series)"
same,binding signal,PRRX1 [4],"8.85 upbm affinity estimate (log intensity, higher = more binding, comparable within an allelic series)"
AGATATTA,binding signal,PRRX1 [1],"10.4 upbm affinity estimate (log intensity, higher = more binding, comparable within an allelic series)"
same,binding signal,PRRX1 [4],"12.2 upbm affinity estimate (log intensity, higher = more binding, comparable within an allelic series)"
CCAAGCTC,binding signal,PRRX1 [1],"9.29 upbm affinity estimate (log intensity, higher = more binding, comparable within an allelic series)"
same,binding signal,PRRX1 [4],"9.43 upbm affinity estimate (log intensity, higher = more binding, comparable within an allelic series)"
